These results are taken from ChEMBL document CHEMBL3988442, “University of Dundee, Small-Polar-MMV Screening Library” (2021).

In all, about 69,000 compounds went through this assay and about 420 (0.61%) showed an effect of 50% or more. This excerpt belongs to a sample that is enriched for strong results.

The target in the assay is T1, Histidine--tRNA ligase (Leishmania infantum) (UniProt A4I591).
T1 sequence (whole entry): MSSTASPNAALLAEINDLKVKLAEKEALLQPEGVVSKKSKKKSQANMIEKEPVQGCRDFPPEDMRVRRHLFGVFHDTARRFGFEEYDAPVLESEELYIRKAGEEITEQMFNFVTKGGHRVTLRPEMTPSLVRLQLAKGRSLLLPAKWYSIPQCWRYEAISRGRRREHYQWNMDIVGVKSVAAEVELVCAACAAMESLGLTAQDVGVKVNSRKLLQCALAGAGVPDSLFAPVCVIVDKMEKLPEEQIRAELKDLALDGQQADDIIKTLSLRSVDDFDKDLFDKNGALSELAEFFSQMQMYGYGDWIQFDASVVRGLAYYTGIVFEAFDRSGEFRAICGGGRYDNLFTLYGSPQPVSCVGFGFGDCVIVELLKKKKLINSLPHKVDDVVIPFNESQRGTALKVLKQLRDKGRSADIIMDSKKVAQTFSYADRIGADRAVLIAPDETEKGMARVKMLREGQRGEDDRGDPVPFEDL
In words: Leishmania infantum Histidine tRNA synthetase (LdHisRS). In kind it is functional. The arrangement: scale not given: in the data most compounds retested in dose-response had high values. Conditions: 30 µM.
On to `COCCN1CCCC(C)(c2cc(O)[nH]n2)C1` (stereo unspecified), for which the Percent Effect came out at 47.1%.

In the case of `COc1cccn(CC(=O)N2CCCC3(CCCCC3)C2)c1=O`, the Percent Effect came to 110%.

For `Cc1cccnc1NC(=O)NCc1ccc(N2CCNC(=O)C2)cc1`, the Percent Effect is 84.9%.

On to `c1ccc2c(c1)N(CC1CCOC1)CC21CCN(c2cnccn2)CC1` (stereo unspecified), for which the Percent Effect was determined as 39.1%.

Consider `Clc1ccc(C2(CNC3=NCCN3)CCCCC2)cc1`, for which the Percent Effect was determined as 50%.

On to `CC(C)=CCN1CCN(C(=O)c2snnc2C)[C@H]2CS(=O)(=O)C[C@H]21`, for which the Percent Effect was determined as 5%.

As to `Cc1occc1C(=O)N1C[C@@H]2[C@@H](C1)OCC(=O)N2Cc1cccnc1`, the Percent Effect amounted to 11.5%.

As for `Cn1cc(Br)cc(NC(=O)CC(C)(C)C)c1=O`, the Percent Effect worked out at 95%.

Regarding `NC(=O)N1C[C@H](NC(=O)c2cscn2)[C@@H]2OCCC[C@@H]21`, the Percent Effect is 13.6%.

Consider `Cc1nnc(NCc2cccnc2N(C)C)c(C#N)c1C`, for which the Percent Effect was 15.4%.

Consider `C[C@]12CCCCN(C(=O)c3ccccn3)[C@H]1CCCC(=O)N2`, for which the Percent Effect came out at 7.37%.

Regarding `COCCN(Cc1ccoc1)C(=O)c1ccccn1`, the Percent Effect came to 16.4%.

As for `CCCn1cc(NC(=O)c2ccc(S(C)(=O)=O)cc2)ccc1=O`, the Percent Effect is 94.6%.

In the case of `Cn1cccc1C(=O)N[C@@H]1CN(Cc2ccsc2)[C@@H]2COC[C@@H]21`, the Percent Effect worked out at 20%.

In the case of `O=C(NC1CCCC1)N1C[C@H]2CN(c3ccncc3)C[C@@]2(C(=O)O)C1`, the Percent Effect amounted to -1.96%.

In the case of `Cc1ccc(C)n1-c1ccc(C(=O)NCCNc2ncccn2)cc1`, the Percent Effect was found to be 53%.

In the case of `c1ccc2sc(N3CCN(c4ncnc5c4CCC5)CC3)nc2c1`, the Percent Effect was found to be 14.3%.

With `O=C(c1cnccn1)N1C[C@@H]2[C@@H](C1)OCC(=O)N2CC1CCCC1`, the Percent Effect worked out at -944%.

`CC(=O)N1CCO[C@@H]2CN(Cc3cccc(Cl)c3)C[C@@H]2C1`: the Percent Effect was 15.3%.

Consider `Cc1nc(COC[C@]23COC[C@H]2CN(Cc2ccoc2)C3)cs1`, for which the Percent Effect stood at 22.6%.

In the case of `CC1=N[C@@]2(CC[C@@H]3CN(C(=O)NC(C)C)C[C@@H]32)C(=O)N1CC1CC1`, the Percent Effect was 11.1%.

On to `COC[C@@]12CCC[C@@H]1CN(C(=O)COC1CCCC1)C2`, for which the Percent Effect turned out to be 0%.

`COCCN1C[C@H]2CC[C@@H]1CN(Cc1cc(=O)c3cc(C)ccc3[nH]1)C2`: the Percent Effect came out at 40.6%.

For the compound `CCC(=O)Nc1cc(Br)cnc1OCC(F)(F)F`, the Percent Effect worked out at 14%.

For the compound `CCN(CC)Cc1cn2c(n1)CN(C(=O)c1cnccn1)CC2`, the Percent Effect turned out to be 9.02%.

Consider `O=C(Cc1ccsc1)N1C[C@H]2CCC[C@@]2(COCc2ccccn2)C1`, for which the Percent Effect is 7.92%.

As to `CCCn1nc2c(cc1=O)CN(CC1CCCCO1)CC2` (stereo unspecified), the Percent Effect was 79.5%.

Take `Cc1ccccc1-c1noc(CN2CCc3cncnc3C2)n1`: the Percent Effect was -42.2%.

For the compound `CCn1nc2c(cc1=O)CN(Cc1nc(-c3cccs3)no1)CC2`, the Percent Effect worked out at 25.9%.

For the compound `CCC1=NOC(CNCc2cnc(-c3ccccc3C)s2)C1` (stereo unspecified), the Percent Effect is 61.7%.

As for `CCCC(O)CNc1cncc(Br)c1` (stereo unspecified), the Percent Effect is 95.9%.

Take `Cc1nccc([C@H]2C[C@@H]3CCN(S(=O)(=O)C4CC4)C[C@H]3O2)n1`: the Percent Effect was 11.1%.

`Cc1cccc(CN2C[C@H]3OC(=O)N(CCCN4CCOCC4)[C@H]3C2)n1`: the Percent Effect was found to be 22.3%.

Regarding `CN1C(=O)[C@H]2CC[C@@H]1CN(c1ncnc3ccsc13)C2`, the Percent Effect came to 19.8%.

For the compound `CCc1ncc2c(n1)CN(Cc1nc(-c3ccccn3)no1)CC2`, the Percent Effect was 22.7%.

`O=C(NCC1CC1)[C@@H]1CCO[C@@H]2CCN(CCc3ccccc3)C[C@H]21`: the Percent Effect turned out to be 13.7%.

Take `O=C1CC(c2ccc(C(=O)O)cc2)c2ncn(-c3ccccc3)c2N1` (stereo unspecified): the Percent Effect was determined as 52.4%.

Turning to `O=c1[nH]nc(-c2cccs2)c2sc(N3CCOCC3)nc12`, the Percent Effect was determined as 11.9%.

Take `CCc1cc(N[C@@H]2C[C@H]3CC[C@@H]2C3)n2nccc2n1`: the Percent Effect was determined as 25.7%.

In the case of `Cc1cccc(C)c1-c1cc(NCCO)nc2[nH]ccc12`, the Percent Effect is 10%.

For the compound `O=C1[C@H]2CC[C@H](CN(C3CSCCSC3)C2)N1Cc1cscn1`, the Percent Effect was 11.4%.

In the case of `Cc1nc(CN2C(=O)CC[C@@H]3[C@H]2CCN3C2CCOCC2)cs1`, the Percent Effect was 9.57%.

As for `CNC(=O)CN1CCC(CN(C)Cc2ccc(C)cc2C)CC1`, the Percent Effect was 2.04%.

`Fc1cnc(N2CC[C@@H]3OC(COCc4cccnc4)CC[C@@H]32)nc1` (stereo partly specified): the Percent Effect was 5.26%.

Regarding `O=C(Nc1cccn(CC(F)(F)F)c1=O)c1ccncc1F`, the Percent Effect was found to be 17.1%.

With `Cn1ccc(C(=O)N2C[C@H]3CCC[C@@]3(COCc3cccnc3)C2)n1`, the Percent Effect came to 7.96%.

For the compound `CCCN1CCC(NC(=O)Nc2ccc(OC)c(OC)c2)CC1`, the Percent Effect was determined as 1.33%.

`O=C(CO)N1CCC(F)(F)C2(CCN(c3ccccc3)C2)C1` (stereo unspecified): the Percent Effect was found to be 23.1%.

Consider `CN(C)CCN1C(=O)CC[C@@H]2[C@H]1CCN2C(=O)c1ccc(C#N)cc1`, for which the Percent Effect amounted to 17.1%.

Consider `O=C(c1ccccn1)N1C[C@@H]2CC[C@H](C1)N(C(=O)CCc1ccsc1)C2`, for which the Percent Effect worked out at 10.4%.

Take `Cn1nc2c(cc1=O)CN(CC(=O)Nc1nncs1)CC2`: the Percent Effect was 6.06%.

On to `Cc1cc(O)ccc1-c1cc(-c2cnn(C)c2C2CC2)c(C#N)c(N)n1`, for which the Percent Effect stood at 29.1%.

For the compound `CC(C)c1nc(CN2CCC(CO)CC2)cs1`, the Percent Effect was found to be 13.2%.

For `O=C1CC[C@@H]2[C@@H](CCN2C(=O)c2ccsc2)N1Cc1ccncc1`, the Percent Effect was found to be 14.7%.

Regarding `Cc1nnc([C@@]23CCO[C@@H]2CCN(Cc2cccc4ccccc24)C3)o1`, the Percent Effect was found to be 5.94%.

With `O=C(Nc1cccnc1)C1Cc2nc(-c3ccsc3)sc2N1CC1CC1` (stereo unspecified), the Percent Effect is 62.5%.
